Experiment [1] is described as follows: antimalarial activity against Dd2 strain (AID 2302;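 active = growth inhibition above 50% at the single 2 µM test dose, taken to imply half-maximal potency below 2 µM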;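 note: 0% = DMSO untreated growth and 100% = chloroquine plus artemisinin killed control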). The settings on record: P. falciparum Dd2 in RBCs, LDH growth readout, 72 h; at 2 µM; stronger effect = higher value.
A short description of experiment [2]: HepG2 cytotoxicity, primary screen, cytotoxicity control for P. falciparum antimalarial project, cell-based, ATP luminescence (AID 2303;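 active = inhibition above 50%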;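 note: 0% = DMSO wells and 100% = digitonin-killed cells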). The settings on record: HepG2 viability, 24-48 h, at 10 µM, stronger effect = higher value.
Experiment [3] has as its target L-lactate dehydrogenase (Plasmodium falciparum (isolate CDC / Honduras)) (UniProt Q27743). As to the kind of experiment: PfLDH activity inhibition – cell lysate, 3D7 strain, counter-screen for P. falciparum growth inhibition project (AID 2304).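 Note: 0% = vehicle and 100% = reference inhibitor.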 The settings on record: P. falciparum 3D7 crude extract, LDH APAD/NBT absorbance; at 2 µM; stronger effect = higher value.
Experiment [4] in a line: inhibition of 3D7 malaria parasite growth – strain 3D7 (AID 2306).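 Note: 0% = DMSO wells and 100% = chloroquine plus artemisinin control wells.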 The settings on record: P. falciparum 3D7 erythrocytic growth, LDH absorbance, 72 h; at 2 µM; stronger effect = higher value.
Experiment [5] deals with Calcium-dependent protein kinase 1 (Plasmodium falciparum (isolate 3D7)) (UniProt P62344). Briefly: PfCDPK1 kinase inhibitors, biochemical, TCAMS library (AID 1159585; cut-off not given, nearly all actives have IC50 up to about 0.98 µM;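 note: inhibitors leave more ATP so luminescence rises with inhibition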). The settings on record: recombinant PfCDPK1, Kinase-Glo ATP depletion luminescence. (In general: In Kinase-Glo more light means more ATP remaining.)
Calcium-dependent protein kinase 1 (Plasmodium falciparum (isolate 3D7)), sequence (P62344 whole entry, looked up): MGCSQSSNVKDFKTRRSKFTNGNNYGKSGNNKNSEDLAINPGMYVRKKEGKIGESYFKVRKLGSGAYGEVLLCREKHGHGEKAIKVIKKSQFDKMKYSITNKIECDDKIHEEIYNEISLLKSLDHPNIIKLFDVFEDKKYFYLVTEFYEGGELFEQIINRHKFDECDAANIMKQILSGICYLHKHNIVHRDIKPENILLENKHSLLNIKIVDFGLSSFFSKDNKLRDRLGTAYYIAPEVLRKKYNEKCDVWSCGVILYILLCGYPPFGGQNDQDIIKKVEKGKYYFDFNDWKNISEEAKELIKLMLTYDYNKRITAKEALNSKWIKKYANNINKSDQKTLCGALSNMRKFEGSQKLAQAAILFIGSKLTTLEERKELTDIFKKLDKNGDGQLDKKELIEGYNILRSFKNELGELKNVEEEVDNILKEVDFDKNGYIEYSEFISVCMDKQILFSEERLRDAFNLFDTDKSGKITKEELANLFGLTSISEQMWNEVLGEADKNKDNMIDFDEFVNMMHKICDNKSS
Experiment [6] addresses Plasmodium falciparum protein kinase 6 (PK6, PF3D7_1337100) (UniProt Q8IDW1). As to the kind of experiment: PfPK6 kinase inhibitors, biochemical, TCAMS library (AID 1159586). The settings on record: recombinant PfPK6, Kinase-Glo ATP depletion luminescence.
The target in experiment [7] is Protein kinase 7 (PK7), Plasmodium falciparum 3D7 (PF3D7_0213400) (UniProt Q7YTF7). Briefly: inhibition of Plasmodium PK7 catalytic activity – biochemical, TCAMS antimalarial set, Kinase-Glo luminescence (AID 1159587). The settings on record: recombinant PfPK7, Kinase-Glo ATP depletion luminescence.
Protein kinase 7 (PK7), Plasmodium falciparum 3D7 (PF3D7_0213400), sequence (Q7YTF7 1-343): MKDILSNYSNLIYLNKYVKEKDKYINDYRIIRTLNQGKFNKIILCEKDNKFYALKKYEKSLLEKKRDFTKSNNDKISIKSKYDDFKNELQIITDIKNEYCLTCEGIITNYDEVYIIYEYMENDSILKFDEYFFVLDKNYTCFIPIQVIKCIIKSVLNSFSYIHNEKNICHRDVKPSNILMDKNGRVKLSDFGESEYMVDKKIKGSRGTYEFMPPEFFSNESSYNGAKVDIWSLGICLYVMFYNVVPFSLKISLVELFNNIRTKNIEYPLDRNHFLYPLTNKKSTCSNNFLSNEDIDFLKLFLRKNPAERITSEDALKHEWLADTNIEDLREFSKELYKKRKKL
Experiment [8] concerns the target Calcium-dependent protein kinase 4 (Plasmodium falciparum (isolate 3D7)) (UniProt Q8IBS5). As to the kind of experiment: PfCDPK4 kinase inhibitors, biochemical, TCAMS library (AID 1159588; cut-off not given, nearly all actives have IC50 up to about 0.91 µM). The settings on record: recombinant PfCDPK4, Kinase-Glo ATP depletion luminescence.

Unmarked numbers belong to inactive results. For part of these data: Results with a measured potency or affinity are listed apart. Active and inactive are the calls of the source. Unless noted, the rule behind the calls is not given here.

Plasmodium falciparum protein kinase 6 (PK6, PF3D7_1337100), sequence (Q8IDW1 1-305): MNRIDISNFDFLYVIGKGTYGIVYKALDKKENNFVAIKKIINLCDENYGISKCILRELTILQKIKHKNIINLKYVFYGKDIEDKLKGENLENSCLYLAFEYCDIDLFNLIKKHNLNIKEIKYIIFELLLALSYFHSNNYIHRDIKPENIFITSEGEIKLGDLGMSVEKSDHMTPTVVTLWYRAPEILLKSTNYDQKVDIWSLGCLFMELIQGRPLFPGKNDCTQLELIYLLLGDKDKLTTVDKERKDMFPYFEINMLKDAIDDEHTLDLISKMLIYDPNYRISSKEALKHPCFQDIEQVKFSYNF
Calcium-dependent protein kinase 4 (Plasmodium falciparum (isolate 3D7)), sequence (Q8IBS5 whole entry, looked up): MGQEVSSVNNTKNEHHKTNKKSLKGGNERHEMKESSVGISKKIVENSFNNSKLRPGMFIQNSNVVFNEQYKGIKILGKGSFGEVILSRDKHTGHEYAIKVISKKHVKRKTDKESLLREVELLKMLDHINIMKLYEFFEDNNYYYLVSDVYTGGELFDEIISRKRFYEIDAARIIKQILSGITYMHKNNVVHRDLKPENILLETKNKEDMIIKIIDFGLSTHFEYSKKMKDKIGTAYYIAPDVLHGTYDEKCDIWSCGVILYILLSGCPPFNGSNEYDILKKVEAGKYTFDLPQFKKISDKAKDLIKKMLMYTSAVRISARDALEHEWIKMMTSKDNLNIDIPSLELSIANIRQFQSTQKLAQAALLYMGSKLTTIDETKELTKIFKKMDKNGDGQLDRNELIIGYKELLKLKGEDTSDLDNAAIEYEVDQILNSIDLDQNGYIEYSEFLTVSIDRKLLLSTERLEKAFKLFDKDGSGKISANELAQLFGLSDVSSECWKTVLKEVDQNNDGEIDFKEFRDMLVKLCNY
L-lactate dehydrogenase (Plasmodium falciparum (isolate CDC / Honduras)), sequence (Q27743 whole entry, looked up): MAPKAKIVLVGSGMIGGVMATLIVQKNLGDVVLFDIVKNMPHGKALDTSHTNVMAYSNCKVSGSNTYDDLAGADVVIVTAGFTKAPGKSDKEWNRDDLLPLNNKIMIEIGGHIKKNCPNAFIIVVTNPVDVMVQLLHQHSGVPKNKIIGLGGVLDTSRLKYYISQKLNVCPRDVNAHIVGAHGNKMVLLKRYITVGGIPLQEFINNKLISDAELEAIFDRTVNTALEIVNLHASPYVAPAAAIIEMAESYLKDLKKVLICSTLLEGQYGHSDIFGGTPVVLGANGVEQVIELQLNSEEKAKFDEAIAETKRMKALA

Consider `CCCc1ccc(-c2csc(NC(=O)c3ccc([N+](=O)[O-])o3)n2)cc1`, for which the growth inhibition was 13% in experiment [1] and 85% (active) in experiment [4]. Moreover, the inhibition in experiment [2] is 72% (active); in experiment [3], 4%. Also, the result in experiment [5], in experiment [6], in experiment [7] and in experiment [8] was inactive.

`COc1ccc(CCNCCCCCCNCCc2ccc(OC)c(OC)c2Cl)c(Cl)c1OC`: the growth inhibition in experiment [1] is -2%; in experiment [4], 96% (active). The inhibition in experiment [2] was 19%; in experiment [3] it was 1%. Besides, the result in experiment [5], in experiment [6], in experiment [7] and in experiment [8] was inactive.

For `O=C(Nc1cccc(F)c1)N[C@H]1CCN(CCCCCNC(=O)[C@@H]2C[C@H]2c2ccc(Cl)c(Cl)c2)C1`, the growth inhibition in experiment [1] is 1%; in experiment [4], 90% (active). The inhibition was 41% in experiment [2] and -1% in experiment [3]. The result in experiment [5], in experiment [6], in experiment [7] and in experiment [8] was inactive.

With `OC1(C(F)(F)F)CC(c2ccccc2)=NN1c1nncc(-c2ccccc2)n1` (stereo not drawn), the growth inhibition is 3% in experiment [1] and 99% (active) in experiment [4]. For the same compound, the inhibition in experiment [2] was -3%; in experiment [3], -5%. The result in experiment [5], in experiment [6], in experiment [7] and in experiment [8] was inactive.

For `O=c1cc(NCCCNC2CCOc3c(Cl)cccc32)[nH]c2ccccc12` (stereo not drawn), the figures for the growth inhibition in experiment [1] and in experiment [4] were 27% and 96% (active), respectively. Further, the inhibition is -3% in experiment [2] and 3% in experiment [3]. In addition, the outcome in experiment [5], in experiment [6], in experiment [7] and in experiment [8] was inactive.

Consider `N#Cc1ccc(N[C@@H](CC2CCCCC2)C(=O)NCc2cc(F)c(F)cc2F)c2ccccc12`, for which the growth inhibition in experiment [1] is 39%; in experiment [4] it was 94% (active). In addition, the results for the inhibition in experiment [2] and in experiment [3] were 12% and -3%, respectively. For the same compound, the result in experiment [5], in experiment [6], in experiment [7] and in experiment [8] was inactive.

Regarding `N[C@@H](CCNCc1ccc(-c2cccnc2)cc1)Cc1ccc(F)c(F)c1`, the growth inhibition in experiment [1] is 57% (active); in experiment [4], 98% (active). In addition, the inhibition was 45% in experiment [2] and 2% in experiment [3]. Also, the result in experiment [5], in experiment [6], in experiment [7] and in experiment [8] was inactive.

Regarding `COc1ccc2nc3cc(Cl)ccc3c(NCCCCCCNc3c4ccc(Cl)cc4nc4ccc(OC)cc34)c2c1`, the growth inhibition in experiment [1] is 79% (active); in experiment [4], 96% (active). Also, the inhibition in experiment [2] was 20%; in experiment [3] it was -5%. In addition, the outcome in experiment [5], in experiment [6], in experiment [7] and in experiment [8] was inactive.

Consider `O=C(Nc1ccc(Cl)cc1)c1cc(Cl)ccc1NC(=O)C1CCc2ccccc2O1` (stereo not drawn), for which the figures for the growth inhibition in experiment [1] and in experiment [4] were 63% (active) and 98% (active), respectively. For the same compound, the inhibition in experiment [2] is 1%; in experiment [3], -1%. For the same compound, the outcome in experiment [5], in experiment [6], in experiment [7] and in experiment [8] was inactive.

As to `Cc1cc2nc(-c3cccc(C(=O)NC4CCN(Cc5ccccc5)CC4)c3)[nH]c2cc1C`, the growth inhibition is 13% in experiment [1] and 101% (active) in experiment [4]. Moreover, the inhibition in experiment [2] is 32%; in experiment [3] it was 2%. Besides, the result in experiment [5], in experiment [6], in experiment [7] and in experiment [8] was inactive.

Regarding `Cc1nn(-c2ccccc2)c2nc(-c3ccccc3)cc(C(=O)N3CCOCC3)c12`, the growth inhibition in experiment [1] is 67% (active); in experiment [4], 93% (active). Besides, the inhibition in experiment [2] and in experiment [3] was 6% each time. The result in experiment [5], in experiment [6], in experiment [7] and in experiment [8] was inactive.

Consider `CC1(C)N=C(N)N=C(N)N1OCCSc1ccccc1`, for which the growth inhibition in experiment [1] and in experiment [4] was 95% (active) each time. In addition, the inhibition in experiment [2] is 68% (active); in experiment [3], 3%. The outcome in experiment [5], in experiment [6], in experiment [7] and in experiment [8] was inactive.

On to `C[C@H](NC(=O)c1c(CN2CCN(C(=O)C(C)(C)C)CC2)c(-c2cccs2)nc2ccccc12)C1CCCCC1`, for which the growth inhibition in experiment [1] is 62% (active); in experiment [4], 89% (active). In addition, the inhibition in experiment [2] was 2%; in experiment [3] it was 3%. Also, the result in experiment [5], in experiment [6], in experiment [7] and in experiment [8] was inactive.

`CN1CCN(c2ccnc3ccc(NC(=O)Nc4cccc5ccccc45)cc23)CC1`: the growth inhibition in experiment [1] was 96% (active); in experiment [4], 101% (active). Moreover, the results for the inhibition in experiment [2] and in experiment [3] were -3% and 1%, respectively. Moreover, the result in experiment [5], in experiment [6], in experiment [7] and in experiment [8] was inactive.

As for `Cc1cc(Br)cnc1CCCCNc1cc(=O)c2ccccc2[nH]1`, the growth inhibition in experiment [1] is 64% (active); in experiment [4], 91% (active). In addition, the inhibition in experiment [2] and in experiment [3] was -1% each time. Besides, the result in experiment [5], in experiment [6], in experiment [7] and in experiment [8] was inactive.

For the compound `C=CCN1C(=O)C(=Cc2cc(Br)ccc2O)SC1=Nc1ccccc1`, the growth inhibition in experiment [1] is 55% (active); in experiment [4], 96% (active). Further, the inhibition in experiment [2] and in experiment [3] was -4% in each case. Moreover, the outcome in experiment [5], in experiment [6], in experiment [7] and in experiment [8] was inactive.

As to `CN1CCc2cc(O)c(NS(=O)(=O)c3ccc(-c4ccc(Cl)cc4)cc3)cc2CC1`, the figures for the growth inhibition in experiment [1] and in experiment [4] were 3% and 104% (active), respectively. In addition, the inhibition was 7% in experiment [2] and 3% in experiment [3]. Moreover, the result in experiment [5], in experiment [6], in experiment [7] and in experiment [8] was inactive.

For the compound `COc1ccc(C=Cc2cc(N)c3ccccc3n2)cc1`, the results for the growth inhibition in experiment [1] and in experiment [4] were 16% and 93% (active), respectively. Moreover, the inhibition in experiment [2] is 38%; in experiment [3], 5%. For the same compound, the outcome in experiment [5], in experiment [6], in experiment [7] and in experiment [8] was inactive.

On to `COc1cc(N(C)Cc2cnc3nc(N)nc(N)c3n2)cc(OC)c1OC`, for which the values for the growth inhibition in experiment [1] and in experiment [4] were 2% and 95% (active), respectively. Moreover, the results for the inhibition in experiment [2] and in experiment [3] were 32% and 1%, respectively. The outcome in experiment [5], in experiment [6], in experiment [7] and in experiment [8] was inactive.

For `NC(=NCc1ccccc1Cl)NCCc1c[nH]c2ccccc12`, the growth inhibition in experiment [1] is 45%; in experiment [4], 83% (active). The inhibition was 16% in experiment [2] and 2% in experiment [3]. Also, the result in experiment [5], in experiment [6], in experiment [7] and in experiment [8] was inactive.

With `Cc1cc(N2CCNCC2)c2cc(NC(=O)Nc3ccc(Cl)c(Cl)c3)ccc2n1`, the results for the growth inhibition in experiment [1] and in experiment [4] were 86% (active) and 100% (active), respectively. In addition, the inhibition is 23% in experiment [2] and -2% in experiment [3]. The outcome in experiment [5], in experiment [6], in experiment [7] and in experiment [8] was inactive.

Usually inhibition stands for the change of the read-out against control, counted positive when it falls.

Source of the values: PubChem BioAssay.
